Here are results for five compounds from PubChem BioAssay.

Each structure is given as a SMILES string. Several values for one entry are separate records, joined by “and”; a condition that tells them apart may be missing. Identical values can stand only once. Records with an inconclusive call do not appear. Activity calls are given as the source filed them.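 The calls were made as follows, unless noted: active = normalized viability below 100% at a tested concentration; inactive = the rest.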

One may read the viability as a read-out of living cells in per cent, often relative to untreated cells. As usually defined, the inhibition is the drop in the measured response relative to a control, in per cent. As a reminder, the AC50 is the midpoint of the concentration-response curve, whichever way the signal moves.

Experiment [1] in a line: growth inhibition of DIPG glioma cells, dose response, cell-based, SU-DIPG-XVII, MIPE5.0, CellTiter-Glo, qHTS (AID 1347060; cut-off not given, nearly all actives have AC50 up to about 26 µM;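 as to AC50: cells exposed to compound for 48 hours before viability readout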). The conditions noted are these: SU-DIPG-XVII viability, CellTiter-Glo ATP luminescence. In general terms: Cellular ATP, detected with luciferase, serves as a proxy for viable cell number.
Experiment [2] is described as follows: growth inhibition of DIPG glioma cells, dose response, cell-based, SU-DIPG-XIII, MIPE5.0, CellTiter-Glo, qHTS (AID 1347064; cut-off not given, nearly all actives have AC50 up to about 23 µM). The conditions noted are these: SU-DIPG-XIII viability, CellTiter-Glo ATP luminescence.
Experiment [3] can be described thus: viability loss in pontine glioma line – cell-based, SU-DIPG-XXV, MIPE5.0, CellTiter-Glo, qHTS, dose response (AID 1347065; cut-off not given, nearly all actives have AC50 up to about 26 µM;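 also: cells exposed to compound for 48 hours before ATP readout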). The conditions noted are these: CellTiter-Glo ATP luminescence.
The nature of experiment [4]: JHH-DIPG-1 glioma cell viability, MIPE5.0 library, CellTiter-Glo luminescence, qHTS (AID 1347067; cut-off not given, nearly all actives have AC50 up to about 26 µM;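 also: cells exposed to compound for 48 hours before readout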). The conditions noted are these: JHH-DIPG-1 glioma viability, CellTiter-Glo ATP luminescence.
A short description of experiment [5]: SU-DIPG-XXV glioma cell viability, MIPE5.0 library, qHTS (AID 1347068; cut-off not given, nearly all actives have IC50 up to about 30 µM).
Experiment [6] can be described thus: liver-stage malaria parasite growth inhibition, primary screen, cell-based, HepG2, luciferase luminescence, HepG2 viability (AID 624349; in the data active = parasite load remaining mostly below about 12%, no sharp cut-off; inactive = mostly above about 10%;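 also: 100% = mean of DMSO negative control wells on the same plate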). The conditions noted are these: P. berghei liver stage in HepG2, luciferase luminescence, concentration not given here; parasite load remaining: stronger effect = lower value; viability: measured here: HepG2 viability without parasites.

Experiment [7] is described as follows: Cy5 fluorescence interference with SSB-bound oligo, artefact control for HCV NS3 helicase inhibitor project, biochemical, NIH Clinical Collection, E. coli SSB (AID 743268; call rule not given here).
Experiment [8] deals with Hepatitis C virus NS3 helicase. Briefly: HCV NS3 helicase inhibitors, primary screen, biochemical, fluorescence polarization, NIH Clinical Collection (AID 743270; call rule not given here). The conditions noted are these: NS3 helicase binding to Cy5-dT15 DNA, stronger effect = higher value, concentration not given here. (Polarisation of emitted light reports the rotation of a fluorescent probe.)
Experiment [9] concerns the target Single-stranded DNA-binding protein (Escherichia coli (strain K12)) (UniProt P0AGE0). The experiment is described as follows: E. coli SSB displacement from DNA, counter-screen for HCV NS3 helicase inhibitor project, biochemical, fluorescence polarization, NIH Clinical Collection (AID 743271; in the data active = inhibition above about 28%). The conditions noted are these: stronger effect = higher value, concentration not given here. On the technique in general: A counterscreen serves to expose hits that act by an unwanted route or on another target.

Experiment [10] is described as follows: fluorescence interference in NS3h assay format, artefact control for HCV NS3 helicase inhibitor project, biochemical, NIH Clinical Collection (AID 743272; call rule not given here;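 also: HCV NS3 helicase with a Cy5 labelled single stranded DNA probe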). The conditions noted are these: fluorescence interference counterscreen, stronger effect = lower value.
The nature of experiment [11]: growth inhibition of DIPG glioma cells, dose response, cell-based, SU-DIPG-IV, MIPE4.0, CellTiter-Glo, qHTS (AID 1347063; cut-off not given, nearly all actives have AC50 up to about 30 µM;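 also: compound exposure lasted 48 hours before the viability readout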). The conditions noted are these: SU-DIPG-IV viability, CellTiter-Glo ATP luminescence.
Experiment [12] in a line: SU-DIPG-VI glioma cell viability, MIPE4.0 library, CellTiter-Glo luminescence, qHTS (AID 1347066; cut-off not given, nearly all actives have AC50 up to about 30 µM;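 also: cells exposed to compound for 48 hours before readout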). The conditions noted are these: CellTiter-Glo ATP luminescence.
A short description of experiment [13]: sensitizers of A549 cells to miR-34 induction, primary screen, imaging, A549 dox-inducible miR-34, nuclei and caspase counts (AID 1347080;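 active = compounds whose cell count with miR-34 switched on is under 0.7 times the count with it off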). The conditions noted are these: A549 miR-34 inducible, Hoechst nuclei count, 48 h.
Experiment [14] is described as follows: survival rescue of mitochondrial mutant cells in low glucose, primary screen, MELAS cybrids, Rieske KO mouse fibroblasts, CellTiter-Glo (AID 1508586;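 active = mean z-score across replicates of 1.96 or higher in either the MELAS or the Rieske mutant cell line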;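 also: z relative to plate mean and SD of compound and empty wells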).
Experiment [15] is described as follows: viability rescue of complex I mutant cybrids, primary screen, cell-based, galactose medium, ATP luminescence (AID 1645843;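 active = z-score of at least 1.8 in each of two replicates, scored against plate mean and spread of sample wells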;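 also: positive z means more ATP and so rescue of galactose-driven cybrid death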). The conditions noted are these: complex I mutant cybrid cells, 72 h, stronger effect = higher value.
A short description of experiment [16]: growth inhibition of DIPG glioma cells, dose response, cell-based, JHH-DIPG-1, MIPE4.0, CellTiter-Glo, qHTS (AID 1347062; cut-off not given, nearly all actives have AC50 up to about 27 µM;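 as to AC50: cells exposed to compound for two days before readout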). The conditions noted are these: JHH-DIPG-1 viability, CellTiter-Glo ATP luminescence.
The nature of experiment [17]: growth inhibition of DIPG glioma cells, dose response, cell-based, SU-DIPG-XIII, MIPE4.0, CellTiter-Glo, qHTS (AID 1347061; cut-off not given, nearly all actives have AC50 up to about 37 µM;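 also: cells exposed to compound for 48 hours before readout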). The conditions noted are these: SU-DIPG-XIII viability, CellTiter-Glo ATP luminescence.
A short description of experiment [18]: ovarian cancer cell viability with rucaparib, profiling panel, oncology-focused library, rucaparib conditional (AID 1508598). The conditions noted are these: patient-derived ovarian cancer cells, CellTiter-Glo viability, 144 h, stronger effect = lower value.
The mark [19] stands for this setting: measured here: relative caspase fold change +Dox/-Dox.
Setting [20] is: measured here: total cells with miR-34 induction, stronger effect = lower value.
[21] abbreviates: measured here: total cells without miR-34 induction.
The mark [22] stands for this setting: MELAS cybrid survival, CellTiter-Glo 48 h, stronger effect = higher value.
[23] abbreviates: Rieske KO mouse fibroblast survival, CellTiter-Glo 72 h.

On to `Cc1ncc(OC[C@@]2(c3cccc(F)c3)C[C@H]2C(=O)Nc2ccc(F)cn2)c(C)n1`, for which the result in experiment [1], in [2], in experiment [3], in [4] and in experiment [5] was inactive.

As for `C[C@]12Cc3cn[nH]c3C[C@@H]1CC[C@@H]1[C@@H]2CC[C@@]2(C)[C@H]1CC[C@]2(C)O`, the parasite load remaining in experiment [6] is 50.6% (inactive) and 13.2% (inactive). In addition, in experiment [6], the viability was 69.5% and 91.5%. Besides, the fluorescence ratio in [7] was 0.94 (inactive); in experiment [10], 0.96 (inactive). The inhibition in experiment [8] is -1.97% (inactive); in [9], -2.76% (inactive). Further, the outcome in experiment [1], in experiment [11], in [2], in experiment [3], in experiment [12] and in [4] was inactive. In addition, the result in [5] was inactive. For the same compound, the results for the fold change in experiment [13] (stronger effect = lower value) and in experiment [13] (setting [19]) were 0.887 (inactive) and 2.02, respectively. The cell count in experiment [13] (setting [20]) turned out to be 8690; in experiment [13] (setting [21]) it was 9800. Besides, the z-score was 0.697 (inactive) and -0.417 (inactive) in [14] (setting [22]); -0.0861 and -1.23 in experiment [14] (setting [23]); -0.265 (inactive) in experiment [15].

`COc1cc2c(cc1F)C(c1ccccc1Cl)=Nc1c(n[nH]c1C)N2`: the half-maximal activity concentration (AC50) in [1] was 5.25 µM (active); in experiment [3] it was 13.2 µM (active); in experiment [4], 14.8 µM (active). Besides, the call in experiment [5] was inactive.

For `C[C@](O)(CS(=O)(=O)c1ccc(F)cc1)C(=O)Nc1ccc(C#N)c(C(F)(F)F)c1`, the AC50 in [16] was 2.35 µM (active); in [11], 1.66 µM (active). Also, the fold change in [13] (stronger effect = lower value) is 0.814 (inactive); in experiment [13] (setting [19]) it was 0.512. Further, the cell count in experiment [13] (setting [20]) was 7480; in experiment [13] (setting [21]), 9190. For the same compound, the z-score in experiment [14] (setting [22]) is 0.389 (inactive); in experiment [14] (setting [23]), -0.102; in experiment [15] it was -0.71 (inactive).

Consider `Cc1c(N)nc([C@H](CC(N)=O)NC[C@@H](N)C(N)=O)nc1C(=O)N[C@H](C(=O)N[C@@H](C)[C@H](O)[C@@H](C)C(=O)N[C@@H](C(=O)NCCc1nc(-c2nc(C(=O)NCCC[S+](C)C)cs2)cs1)[C@@H](C)O)C(O[C@H]1O[C@H](CO)[C@H](O)[C@@H](O)[C@H]1O[C@H]1O[C@H](CO)[C@@H](O)[C@H](OC(N)=O)[C@@H]1O)c1cnc[nH]1` (some centres not stated), for which the call in [17], in experiment [16], in experiment [2], in [12], in experiment [4] and in [5] was inactive. In addition, the concentration at half-maximal activity (AC50) in [11] was 1.87 µM (active). The viability in [18] (at 0.000305 µM, OCI-C5x cells, with rucaparib 10 µM, 100% = cells with rucaparib alone) was 106% (inactive); in experiment [18] (at 0.000305 µM, OCI-C5x cells, without rucaparib), 102% (inactive); in [18] (at 0.000305 µM, OCI-P5x cells, with rucaparib 20 µM, 100% = cells with rucaparib alone) it was 109% (inactive); in experiment [18] (at 0.000305 µM, OCI-P5x cells, without rucaparib) it was 102% (inactive); in [18] (at 0.00122 µM, OCI-C5x cells, with rucaparib 10 µM, 100% = cells with rucaparib alone) it was 109% (inactive); in experiment [18] (at 0.00122 µM, OCI-C5x cells, without rucaparib) it was 107% (inactive). The viability in experiment [18] (at 0.00122 µM, OCI-P5x cells, with rucaparib 20 µM, 100% = cells with rucaparib alone) was 106% (inactive); in experiment [18] (at 0.00122 µM, OCI-P5x cells, without rucaparib), 97.2% (active); in experiment [18] (at 0.00488 µM, OCI-C5x cells, with rucaparib 10 µM, 100% = cells with rucaparib alone), 120% (inactive); in experiment [18] (at 0.00488 µM, OCI-C5x cells, without rucaparib), 100% (inactive); in [18] (at 0.00488 µM, OCI-P5x cells, with rucaparib 20 µM, 100% = cells with rucaparib alone) it was 96% (active); in experiment [18] (at 0.00488 µM, OCI-P5x cells, without rucaparib), 94.3% (active). Further, the viability in experiment [18] (at 0.0195 µM, OCI-C5x cells, with rucaparib 10 µM, 100% = cells with rucaparib alone) was 104% (inactive); in [18] (at 0.0195 µM, OCI-C5x cells, without rucaparib) it was 90.7% (active); in experiment [18] (at 0.0195 µM, OCI-P5x cells, with rucaparib 20 µM, 100% = cells with rucaparib alone), 88.2% (active); in experiment [18] (at 0.0195 µM, OCI-P5x cells, without rucaparib), 84.4% (active); in [18] (at 0.0781 µM, OCI-C5x cells, with rucaparib 10 µM, 100% = cells with rucaparib alone) it was 103% (inactive); in experiment [18] (at 0.0781 µM, OCI-C5x cells, without rucaparib), 95% (active). The viability in experiment [18] (at 0.0781 µM, OCI-P5x cells, with rucaparib 20 µM, 100% = cells with rucaparib alone) was 94.6% (active); in experiment [18] (at 0.0781 µM, OCI-P5x cells, without rucaparib), 85.9% (active); in [18] (at 0.313 µM, OCI-C5x cells, with rucaparib 10 µM, 100% = cells with rucaparib alone), 86.7% (active); in experiment [18] (at 0.313 µM, OCI-C5x cells, without rucaparib), 84.5% (active); in [18] (at 0.313 µM, OCI-P5x cells, with rucaparib 20 µM, 100% = cells with rucaparib alone) it was 76.8% (active); in [18] (at 0.313 µM, OCI-P5x cells, without rucaparib), 57.6% (active). Also, the viability in experiment [18] (at 1.25 µM, OCI-C5x cells, with rucaparib 10 µM, 100% = cells with rucaparib alone) was 74.8% (active); in experiment [18] (at 1.25 µM, OCI-C5x cells, without rucaparib), 69.9% (active); in [18] (at 1.25 µM, OCI-P5x cells, with rucaparib 20 µM, 100% = cells with rucaparib alone) it was 62.8% (active); in experiment [18] (at 1.25 µM, OCI-P5x cells, without rucaparib) it was 39.3% (active); in experiment [18] (at 5 µM, OCI-C5x cells, with rucaparib 10 µM, 100% = cells with rucaparib alone), 53.8% (active); in experiment [18] (at 5 µM, OCI-C5x cells, without rucaparib) it was 47.2% (active). Besides, the viability in [18] (at 5 µM, OCI-P5x cells, with rucaparib 20 µM, 100% = cells with rucaparib alone) is 39.6% (active); in experiment [18] (at 5 µM, OCI-P5x cells, without rucaparib) it was 21.3% (active).
